Laboratory results: PubChem BioAssay AID743279 (National Center for Advancing Translational Sciences (NCATS), 2014)
About 17,000 (4.7%) of roughly 360,000 compounds were called active. Another 5% or so got no clear call; they are omitted. This is one part of a sample in which actives are shown more often than they occur. Rule as the data show it: active = activity change below about -50%; inconclusive = mostly about -30% to -49%; inactive = weaker than that.

Test: qHTS for Inhibitors of Inflammasome Signaling: IL-1-beta AlphaLISA Primary Screen
Settings: THP-1 LPS/ATP IL-1B secretion, 16 h; at 57.5 µM, stronger effect = lower value
Procedure, shortened: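 THP-1 cells pretreated 1 hr with compounds (up to 57.5 uM final), then stimulated with LPS (250 ng/mL final) plus ATP (1.25 mM final); secreted IL-1B measured by AlphaLISA after 16 hr, decreased signal indicating inhibition.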
% is scaled to controls: 0 for no effect and ±100 for the full control effect.

Activity change, inactive:
Cc1ccc(O)c(-c2cc(C(=O)NCc3ccccc3)[nH]n2)c1 -0.0227%
Cc1ccc2nc(-c3ccccc3)c(CC3CCCCC3)n2c1 -0.767%
CC(C)Cn1cc(-c2cncc3nccn23)cn1 -7.82%
CC(C)(C)C(=O)c1c(N)[nH]c(C(=O)c2ccccc2)c1-c1ccc(F)cc1 19.8%
COc1ccc(C2CC(=O)n3c(nc4ccccc43)S2)cc1OC (stereo unspecified) -17%
O=C(NN=CC=Cc1ccccc1)C(O)C(O)C(=O)NN=CC=Cc1ccccc1 (stereo unspecified) -17.2%
COc1ccc(Cl)cc1-n1c(=S)sc2c(=O)n(-c3ccc(F)cc3)c(SCC(=O)O)nc21 14.4%
C#CCN(C[C@H]1[C@H](OC(=O)NC2CCCC2)[C@H](OC(=O)NC2CCCC2)C[C@H]2C(=O)N(c3ccccc3)C(=O)[C@@H]12)S(=O)(=O)c1ccc(C)cc1 -9.89%
CCc1ccc(NC(=O)N[C@H](C(=O)O)C(C)CC)cc1 (stereo partly specified) 21.9%
CN(C(=O)CSc1nncc2ccccc12)C1CCCCC1 0%
CNN/C(N=Cc1ccc([N+](=O)[O-])s1)=N\S(=O)(=O)c1cc(C)c(Cl)cc1SCc1ccccc1 -7.5%
CCN(CC)c1ncnc2c1ncn2[C@H]1CN(Cc2cccs2)C[C@@H](CO)O1 -12%
Cc1cc(C(=O)NC2CCN(Cc3ccccc3)CC2)n[nH]1 -8.74%
CNC(=O)c1ccsc1NC(=O)c1ccc(S(=O)(=O)N2CCc3ccccc32)cc1 -11.5%
Cc1ccc(S(=O)(=O)N[C@H](CO)C(C)C)cc1 -19.8%
CC(=O)c1ccc(S(=O)(=O)NCc2nnnn2-c2ccccc2)cc1 8.11%
Cc1ccc(-c2nc3ccc(Br)cn3c2Cc2ccccc2C(F)(F)F)cc1 16.5%
COCC(=O)Nc1c(C(=O)N2CCCC2)oc2ccccc12 -21%
CCN(C(=O)c1ccc(Br)cc1)c1ccccc1 -9.85%
CCOc1ccccc1/C=N/Nc1nc2ccccc2o1 0%
CO/N=C(\N)c1ccc([N+](=O)[O-])cc1 -10.8%
Cc1nc2ccccc2nc1N/N=C/c1ccc(O)cc1O 144%
Cc1ccc(C=O)c([B-](F)(F)F)c1 5.57%
CCC(Sc1nncn1C)C(=O)Nc1nnc(-c2ccc(Cl)cc2)s1 (stereo unspecified) -11%
COC(=O)c1sccc1NC(=O)COc1ccc(Cl)cc1 -5.02%
C/C(N)=C(/C#N)C(=O)COC(=O)CNS(=O)(=O)c1ccc(C)cc1 -8.82%
COc1cccc(NC(=O)CSc2nccn(-c3ccc4c(c3)OCCO4)c2=O)c1 -15.5%
CN(Cc1ccccc1)C(=O)[C@@H]1CCCN1C(=O)[C@@H]1CCCN1C(=O)c1c(F)cccc1F 32.8%
COC(=O)[C@@]1(Cc2ccc(F)cc2)[C@H]2c3cc(C(=O)N(C)C)n(CCc4c[nH]c5ccc(OC)cc45)c3C[C@H]2CN1C(=O)c1ccccc1 -25.7%
O=C(NCCc1ccc(F)cc1)c1ccc(S(=O)(=O)N2CCCCC2)cc1 7.26%
O=C(CC1SC(N2CCCC2)=NC1=O)Nc1ccc(C(=O)NCCc2ccc(F)cc2)cc1 (stereo unspecified) 17.8%
COc1ccc(C=C2CCC3C(CCCC34OCCO4)C2=O)cc1 (stereo unspecified) -24.6%
O=C(NCCCN1CCOCC1)c1cn(-c2ccccc2)nc1-c1ccc(F)cc1 -7.44%
O=C1CCN(CCCc2ccccc2)CCN1CCO -16.8%
Cc1ccc(C(=O)NCCc2nnc(SCC(=O)Nc3cccc(C(=O)O)c3)n2C)cc1 3.07%
CCOc1ccc2[nH]c(=S)sc2c1 32.5%
COc1ccc(C(=O)NCCNc2ccc([N+](=O)[O-])cn2)cc1 40.6%
CC1(C(=O)NS(=O)(=O)c2ccc(Cl)cc2)CCN1C(=O)CC1CCCC1 (stereo unspecified) 24.4%
COc1cc(/C=C2\SC(=O)NC2=O)ccc1OCc1ccc(Cl)nc1 11.8%
CC(C)(C)NC(=O)c1cc(NC(=O)c2ccco2)cc(NC(=O)c2ccco2)c1 3.33%
CCN1C(=O)N[C@@H](c2ccccc2)C(C(=O)OC)=C1C 15%
CCc1oc(-c2ccc(OC)cc2)c(C(=O)OCCCCCO)c1C(C)OCCO (stereo unspecified) -1.94%
CCOC(=O)C1(C)CCCN(C(=O)c2ccc(F)c(Cl)c2)C1 (stereo unspecified) 7.31%

Activity change, active:
NC(c1csc(NC(=O)Nc2ccccc2Oc2ccccc2)n1)c1ccccc1Cl (stereo unspecified) -71.7%
Cc1ccc(-c2csc(NC(=O)C3=COCCO3)n2)cc1C -88.1%
Cc1nc(/N=C(\N)NC(=O)NC2CCCCC2)nc2ccccc12 -104%
CCn1c2ccccc2c2cc(NC(=O)CNC)ccc21 -85.6%
COc1cccc(CC2(CO)CCN(Cc3cnc(-c4cccc(C)c4)nc3)CC2)c1 -64.4%
O=C(/C=C/c1ccco1)Nc1ccc(Oc2ccccc2)cc1 -58.1%
CCc1ccc(NC(=O)CN2C(=O)COc3ccc(S(=O)(=O)N4CCCC4)cc32)cc1 -54.9%
C=CC[n+]1c(-c2ccc(C)cc2)csc1NNC(=O)Nc1ccccc1 -79.2%
Cc1ccc(C)c(S(=O)(=O)N2CCN(c3ncnc4sccc34)CC2)c1 -53.3%
CSc1ccccc1NC(=O)CN(C)CC(=O)Nc1cccc(Br)c1 -74.1%
O=C(Nc1ccccc1)Oc1cccc2cccnc12 -91.6%
Cc1cc(O)ccc1-c1cc(C(=O)NCc2cc(C(F)(F)F)cc(C(F)(F)F)c2)[nH]n1 -53.4%
COC(=O)CNS(=O)(=O)c1ccc(Cc2ccc(S(=O)(=O)NCC(=O)OC)cc2)cc1 -100%
